Experimental data: PubChem BioAssay (EPA / NIEHS)
The source made the active and inactive calls. The calls were made as follows: active = hit-call score of the fitted dose curve at least 0.9, where 1 is the maximum; inactive = score below 0.9.

Read-out: Intercellular Adhesion Molecule 1 (ICAM1), ICAM1 (gene 3383)
Assay: LTEA_HepaRG_ICAM1: Life Technologies and Expression Analysis (LTEA) Assay for Intercellular Adhesion Molecule 1 (ICAM1) using HepaRG (AID 2283507)
Conditions: mRNA level, 48 h; actives raise or lower the signal
Experimental: LTEA_HepaRG is a cell based, multiplexed-readout assay that uses HepaRG, a human liver cell line, with measurements taken at 48 hours after chemical dosing on a 96-well plate.LTEA_HepaRG_ICAM1 is one of 102 assay component(s) measured in the LTEA HepaRG cell culture assay. It is a marker of Fibrosis.Data from the assay component LTEA_HepaRG_ICAM1 was analyzed into 1 endpoint. This assay endpoint, LTEA_HepaRG_ICAM1, was analyzed with bidirectional fitting relative to DMSO as the negative control and baseline of activity. Using a type of inducible reporter, measures of mRNA induction for gain or loss-of-signal activity can be used to understand regulation of transcription factor activity. To generalize the intended target to other relatable targets, this assay endpoint is annotated to the cell adhesion molecules intended target family, where the subfamily is Immunoglobulin CAM.
A total of 1060 chemcials from the ToxCast library were tested in eight-point concentration-response experiments. Cell culture and cytotoxicity assays were conducted at Thermo Fisher Scientific's Custom Services facility (Madison, WI). A single lot of human HepaRG cells (Thermo Fisher Scientific, Frederick, MD) was used for the cell culture experiments. 96-well format collagen type I coated plates of human HepaRG cells were prepared using established methods. Briefly, cryopreserved HepaRG cells were thawed, plated at a density of approximately 100,000 cells/well in HepaRG Thaw, Plate, and General Purpose media (HPRG770, Thermo Fisher Scientific), and incubated for 48 hours. 0.5% DMSO was selected as vehicle control to balance the requisite need of DMSO in HepaRG cultures to maintain differentiation (for example, baseline metabolism, proportions of hepatocytes vs. cholangiocytes), while enabling further hepatic receptor pathway activation (for example, PXR and CAR) in response to chemical exposure. 48 hours after plating, the culture medium was replaced with HepaRG Serum-Free Incudtion Media. Cells were exposed to each test chemical in duplicate and maintained in CO2 incubators for another 48 hours. Chemical plates were thawed to room temperature and 200x concentrations of treatment groups were prepared. 8-point conentration-reponse curves were made with the highest exposure at 100 uM, followed by half-log dilutions, all in 0.5% DMSO. Each test plate contained variouse controls, induction positive controls (1mM phenobarbital), cytotoxicity positive controls ([…] aflatoxin B1), vehicle controls (0.5% DMSO), and total lysis controls (0.5% DMSO). Cell morphology images were taken using an Essen IncuCyte FLR automated microscope, with six 96-well plates imaged in about 24 minutes. Images were captured and exported and JPEG files. Spent culture media was transfered to black-well plates for the LDH assay, and remaining media was sorted at -80 C for later use. Cells were treated with RLT buffer and frozen until shipped for gene expression analysis. Total RNA was isolated from the cell suspension in 75 uL of Buffer RLT (Qiagen, Germantown, MD 20874) by Quintiles/Expression Analysis (Durham, NC) using a custom isolation procedure. Total RNA from each plate well was transferred to a preamplification plate. Fluidigm's 96.96 Dynamic ArrayTM (Fluidigm, Amsterdam, the Netherlands) technology was used for gene expression analyses by quantitative reverse transcription polymerase chain reaction (qRT-PCR, performed by Quintiles/Expression Analysis, Durham, NC)89. Standard TaqManTM Assays (Applied Biosystems/ThermoFisher Scientific, Foster City, CA) were used to assess the expression of 93 genes selected based on their selectivity and sensitivity to important hepatic receptors known to be modulated by environmental chemicals; importance in human hepatocyte functionality; and hepatotoxicity. […]

| Structure (SMILES) | AC50 | outcome |
| --- | --- | --- |
| O=P(OC(CCl)CCl)(OC(CCl)CCl)OC(CCl)CCl | 84.1 µM (active) |  |
| CCOCCOCCOCCO |  | inactive |
| CCCCCCCCCCCCCCCO |  | inactive |
| CC(=O)OCCC(C)C |  | inactive |
| Cc1[nH]cnc1C[C@H]1CCc2c(C)c3ccccc3n2C1=O | 35.9 µM (active) |  |
| O=c1[nH]c2ccc(S(=O)CCN3CCC(Cc4ccc(F)cc4)CC3)cc2o1 (stereo not given) |  | inactive |
| Nc1ccc(Nc2ccccc2)cc1 |  | inactive |
| CCN(C(=O)c1cc(C)cc(OC[C@H](C)Nc2ccncc2)c1)C(C)C |  | inactive |
| Cn1c(=O)cc(Oc2ccc(F)cc2F)c2cnc(NCC(C)(C)O)nc21 |  | inactive |
| Oc1ccc2c(c1)-c1ccccc1C2 |  | inactive |
| CC(O)CN(CCN(CC(C)O)CC(C)O)CC(C)O (stereo not given) |  | inactive |
| CC(C)=CCC/C(C)=C\CO |  | inactive |
| COCCOc1cc2cc(C(=O)NC3CCN(C(C)C)CC3)n(CC(=O)Nc3ccc(Cl)cn3)c2cn1 |  | inactive |
| O=c1n(CC2CO2)c(=O)n(CC2CO2)c(=O)n1CC1CO1 (stereo not given) |  | inactive |
| C1=CCCC=CCCC=CCC1 |  | inactive |
| COc1ccc(/C=C/S(=O)(=O)NC(=O)c2ccc(C)cc2Cl)cc1 |  | inactive |
| CC[C@H]1OC(=O)[C@H](C)[C@@H](O[C@H]2C[C@@](C)(OC)[C@@H](O)[C@H](C)O2)[C@H](C)[C@@H](O[C@@H]2O[C@H](C)C[C@H](N(C)C)[C@H]2O)[C@](C)(O)C[C@@H](C)C(=O)[C@H](C)[C@@H](O)[C@]1(C)O |  | inactive |
| NC(=O)NO |  | inactive |
| CCC(C)(C)C(=O)O[C@H]1C[C@@H](C)C=C2C=C[C@H](C)[C@H](CC[C@@H]3C[C@@H](O)CC(=O)O3)[C@H]21 |  | inactive |
| O=C(O)c1cccc(Oc2ccccc2)c1 |  | inactive |

| Structure (SMILES) | AC50 | outcome |
| --- | --- | --- |
| CC(C)(O)c1coc(S(=O)(=O)NC(=O)Nc2c3c(cc4c2CCC4)CCC3)c1 |  | inactive |
| O=C(CCCCCCCCc1cccnc1)N1CCC(C=C(c2ccccc2)c2ccccc2)CC1 | 16.4 µM (active) |  |
| CCCC(=O)OCC |  | inactive |
| O=C(O)CC(O)C(=O)O (stereo not given) |  | inactive |
| CCc1cc(SCc2sc(-c3ccc(C(F)(F)F)cc3)nc2CN2CCN(c3ccc(OC)cc3)CC2)ccc1OCC(=O)O | 92.9 µM (active) |  |
| CCCCC(CC)COC(=O)c1ccc(C(=O)OCC(CC)CCCC)cc1 (stereo not given) |  | inactive |
| CC[C@H](C)C(=O)O[C@H]1C[C@@H](C)C=C2C=C[C@H](C)[C@H](CC[C@@H]3C[C@@H](O)CC(=O)O3)[C@H]21 |  | inactive |
| COC(=O)c1c(Cl)c(Cl)c(C(=O)OC)c(Cl)c1Cl |  | inactive |
| Nc1cccc(N)c1 |  | inactive |
| CC(C)=CCCC(C)CCO (stereo not given) |  | inactive |
| CNS(=O)(=O)c1cc(C(=O)N2CCC(CCN3C4CCC3CC(n3c(C)nc5ccccc53)C4)(c3cccc(F)c3)CC2)c(Cl)cc1F (stereo not given) | 26.4 µM (active) |  |
| Clc1nc(Cl)c(Cl)c(Cl)c1Cl |  | inactive |
| CCOC(=O)c1ccc(C2CCC(NC[C@H](O)COc3ccc(O)c(NS(C)(=O)=O)c3)CC2)cc1 (stereo not given in full) |  | inactive |
| O=C(O)c1cccc(N(Cc2cccnc2)c2ccc(OC(F)F)c(OC(F)F)c2)c1 |  | inactive |
| CC(C)=CCCC(C)=CC=O |  | inactive |
| COC(=O)c1ccccc1O |  | inactive |
| Nc1nc2ncc(CNc3ccc(C(=O)N[C@@H](CCC(=O)O)C(=O)O)cc3)nc2c(=O)[nH]1 |  | inactive |
| O=C(O)c1cc(N=Nc2ccc(S(=O)(=O)Nc3ccccn3)cc2)ccc1O |  | inactive |
| COc1ccc2sc(C(=O)Nc3nnn[nH]3)c(OC(C)C)c2c1 |  | inactive |
| Cc1c(-c2cccnc2)c2ccccc2n1CCCCC(=O)O |  | inactive |
